Values joined by “and” are separate entries in the source; they are usually repeats but may differ in a detail not shown here. Equal values may be shown once. Inconclusive results are not listed. Active and inactive are the calls of the source. The calls were made as follows: active = hit-call score of the fitted dose curve at least 0.9, where 1 is the maximum; inconclusive = response in the unintended direction; inactive = score below 0.9.
biological target: human Vasopressin 1A Receptor (V1A), AVPR1A (gene 552) (UniProt P37288); assay: NVS_GPCR_hV1A: NovaScreen (NVS) G Protein-Coupled Receptor Assay for human Vasopressin 1A Receptor (V1A) (AID 2283284)
Summary of the method: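 Single-concentration duplicate screen at 25 uM, with concentration-response follow-up (top 50 uM) for actives. The assay measured displacement of a radioligand from human platelet-derived receptor after 1.5 h, detected by filtration and scintillation counting.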

Sequence of human Vasopressin 1A Receptor (V1A), AVPR1A (gene 552) (P37288 whole entry, looked up): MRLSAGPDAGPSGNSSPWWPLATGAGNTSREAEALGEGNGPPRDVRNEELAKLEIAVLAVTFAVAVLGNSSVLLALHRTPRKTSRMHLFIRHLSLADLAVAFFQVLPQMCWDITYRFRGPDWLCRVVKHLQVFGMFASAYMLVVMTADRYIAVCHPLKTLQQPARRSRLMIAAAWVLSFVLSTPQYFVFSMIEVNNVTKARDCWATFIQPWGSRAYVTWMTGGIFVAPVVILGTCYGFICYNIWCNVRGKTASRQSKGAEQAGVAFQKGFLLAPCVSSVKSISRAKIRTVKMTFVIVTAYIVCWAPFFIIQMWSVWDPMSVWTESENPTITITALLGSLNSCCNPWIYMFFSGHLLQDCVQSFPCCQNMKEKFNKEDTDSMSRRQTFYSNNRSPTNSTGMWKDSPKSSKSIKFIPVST

| SMILES | outcome |
| --- | --- |
| CS(=O)(=O)c1ccc([C@@H](CC2CCCC2)C(=O)Nc2cnccn2)cc1Cl | inactive |
| CCCCc1oc2ccccc2c1C(=O)c1cc(I)c(OCCN(CC)CC)c(I)c1 | inactive |
| CCCCC(CC)C(=O)O (stereo not drawn) | inactive |

biological target: rat Serotonin, 5-Hydroxytryptamine Receptor 1 (5HT1), Non-Selective Binding, Htr1a (gene 24473) (UniProt P19327); assay: NVS_GPCR_r5HT1_NonSelective: NovaScreen (NVS) G Protein-Coupled Receptor Assay for rat Serotonin, 5-Hydroxytryptamine Receptor 1 (5HT1), Non-Selective Binding (AID 2283286)
Summary of the method: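 Binding of a radioligand to rat cortex membranes is read by filtration and scintillation counting after 1 h. Compounds were screened at 25 uM in duplicate. Actives were then titrated to a top of 50 uM. DMSO is the baseline.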

Sequence of rat Serotonin, 5-Hydroxytryptamine Receptor 1 (5HT1), Non-Selective Binding, Htr1a (gene 24473) (P19327 whole entry, looked up): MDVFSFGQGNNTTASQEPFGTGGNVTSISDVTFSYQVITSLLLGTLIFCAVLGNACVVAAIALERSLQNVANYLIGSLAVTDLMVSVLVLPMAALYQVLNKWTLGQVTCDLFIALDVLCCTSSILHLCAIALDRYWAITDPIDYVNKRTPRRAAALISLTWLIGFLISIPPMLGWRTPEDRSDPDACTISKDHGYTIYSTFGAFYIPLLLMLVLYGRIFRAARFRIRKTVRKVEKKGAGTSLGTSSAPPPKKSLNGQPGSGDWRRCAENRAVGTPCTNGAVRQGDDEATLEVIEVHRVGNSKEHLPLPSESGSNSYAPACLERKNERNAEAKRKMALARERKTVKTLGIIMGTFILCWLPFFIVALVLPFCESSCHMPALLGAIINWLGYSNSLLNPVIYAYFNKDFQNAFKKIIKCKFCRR

| SMILES | AC50 | outcome |
| --- | --- | --- |
| N=C(N)c1ccc(OCCCCCOc2ccc(C(=N)N)cc2)cc1 | 3.44 µM (active) |  |
| O=C(CCCN1CCC(O)(c2ccc(Cl)cc2)CC1)c1ccc(F)cc1 |  | inactive |
| CN(C)CCOC(c1ccccc1)c1ccccc1 | 6.56 µM (active) |  |

tested on: 5-hydroxytryptamine receptor 2C (pig); assay: NVS_GPCR_p5HT2C: NovaScreen (NVS) G Protein-Coupled Receptor Assay for pig Serotonin, 5-Hydroxytryptamine Receptor 2C (5HT2C) (AID 2283288)
Summary of the method: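 Radioligand displacement on membranes from pig choroid plexus, detected by filter scintillation counting after 1 h. Tested first at a single 25 uM in duplicate, then in concentration-response for actives; DMSO served as baseline.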

| SMILES | AC50 | outcome |
| --- | --- | --- |
| N=C(N)c1ccc(OCCCCCOc2ccc(C(=N)N)cc2)cc1 | 10.2 µM (active) |  |
| CN(Cc1cnc2nc(N)nc(N)c2n1)c1ccc(C(=O)N[C@@H](CCC(=O)O)C(=O)O)cc1 |  | inactive |
| CCC(C)c1ccccc1O (stereo not drawn) | 11.5 µM (active) |  |
| CCCCCCCCCCCCOS(=O)(=O)O |  | inactive |

biological target: human Opioid Receptor Mu (Opiate Mu), OPRM1 (gene 4988) (UniProt P35372); assay: NVS_GPCR_hOpiate_mu: NovaScreen (NVS) G Protein-Coupled Receptor Assay for human Opioid Receptor Mu (Opiate Mu) (AID 2283290);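 also: hits lower bound tracer signal versus DMSO meaning displacement of the ligand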
Summary of the method: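 CHO-derived receptor protein, cell-free; radioligand displacement, filtration + scintillation counting, read at 2.5 h. DMSO = negative control/baseline. Primary: 25 uM single conc, duplicate; secondary: concentration series.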

Sequence of human Opioid Receptor Mu (Opiate Mu), OPRM1 (gene 4988) (P35372 whole entry, looked up): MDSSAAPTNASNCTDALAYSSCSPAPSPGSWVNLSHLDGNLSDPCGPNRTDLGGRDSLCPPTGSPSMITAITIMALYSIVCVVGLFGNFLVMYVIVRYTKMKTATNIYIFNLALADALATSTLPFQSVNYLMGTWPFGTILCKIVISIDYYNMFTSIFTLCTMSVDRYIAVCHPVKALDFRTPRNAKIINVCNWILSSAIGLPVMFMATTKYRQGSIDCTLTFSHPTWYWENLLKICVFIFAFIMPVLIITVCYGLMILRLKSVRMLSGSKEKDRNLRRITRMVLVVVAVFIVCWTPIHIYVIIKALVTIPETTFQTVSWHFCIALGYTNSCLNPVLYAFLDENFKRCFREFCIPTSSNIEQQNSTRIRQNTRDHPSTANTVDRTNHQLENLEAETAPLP

| SMILES | AC50 | outcome |
| --- | --- | --- |
| CN(C)c1ccc(C(=C2C=CC(=[N+](C)C)C=C2)c2ccccc2)cc1 | 6.79 µM (active) and 6.47 µM (active) |  |
| CN(Cc1cnc2nc(N)nc(N)c2n1)c1ccc(C(=O)N[C@@H](CCC(=O)O)C(=O)O)cc1 |  | inactive |
| C=CC(=C)CC/C=C(\C)CCC=C(C)C |  | inactive |
| CCCCCCCCCCCCOS(=O)(=O)O | 25 µM (active) |  |
| CN(C)CCOC(c1ccccc1)c1ccccc1 |  | inactive |
| O=C1OC2(c3ccccc31)c1cc(I)c(O)c(I)c1Oc1c2cc(I)c(O)c1I | 0.0269 µM (active) |  |
| CC(C)(C)c1ccc(O)c(O)c1 | 17.4 µM (active) |  |
| NC(=NCCCCCCN=C(N)/N=C(\N)Nc1ccc(Cl)cc1)/N=C(\N)Nc1ccc(Cl)cc1 | 3.32 µM (active) and 3.04 µM (active) |  |
| CCCCCCCCCCCCCCCCCC[N+](C)(C)Cc1ccccc1 | 2.17 µM (active) |  |

biological target: guinea pig Serotonin, 5-Hydroxytryptamine Receptor 4 (5HT4), HTR4 (gene 100135548) (UniProt O70528); assay: NVS_GPCR_g5HT4: NovaScreen (NVS) G Protein-Coupled Receptor Assay for guinea pig Serotonin, 5-Hydroxytryptamine Receptor 4 (5HT4) (AID 2283294)
Summary of the method: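 Compounds first screened in duplicate at 25 uM, actives followed up in concentration series. Binding measured as displacement of specific radioligand from guinea pig striatal membranes, 1 h, filter-based scintillation read-out versus DMSO baseline.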

Sequence of guinea pig Serotonin, 5-Hydroxytryptamine Receptor 4 (5HT4), HTR4 (gene 100135548) (O70528 whole entry, looked up): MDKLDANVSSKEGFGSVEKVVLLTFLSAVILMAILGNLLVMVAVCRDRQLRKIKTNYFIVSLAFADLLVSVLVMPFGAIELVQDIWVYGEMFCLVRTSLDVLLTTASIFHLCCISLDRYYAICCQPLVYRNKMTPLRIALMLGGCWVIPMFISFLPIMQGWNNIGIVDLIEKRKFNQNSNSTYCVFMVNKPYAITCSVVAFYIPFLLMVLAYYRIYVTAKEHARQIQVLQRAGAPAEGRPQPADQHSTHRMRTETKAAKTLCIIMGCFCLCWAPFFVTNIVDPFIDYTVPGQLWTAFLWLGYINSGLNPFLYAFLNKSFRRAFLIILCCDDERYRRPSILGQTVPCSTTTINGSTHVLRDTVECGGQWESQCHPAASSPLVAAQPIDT

| SMILES | AC50 | outcome |
| --- | --- | --- |
| N=C(N)c1ccc(OCCCCCOc2ccc(C(=N)N)cc2)cc1 | 2.4 µM (active) |  |
| O=C(CCCN1CCC(O)(c2ccc(Cl)cc2)CC1)c1ccc(F)cc1 | 1.75 µM (active) |  |
| CCCCc1oc2ccccc2c1C(=O)c1cc(I)c(OCCN(CC)CC)c(I)c1 | 15.7 µM (active) |  |
| CN(C)CCOC(c1ccccc1)c1ccccc1 |  | inactive |

tested on: rat Adrenergic, Alpha 1B Receptor (Adra1B), gene 24173; assay: NVS_GPCR_rAdra1B: NovaScreen (NVS) G Protein-Coupled Receptor Assay for rat Adrenergic, Alpha 1B Receptor (Adra1B) (AID 2283297)
Summary of the method: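 Filter-binding radioligand competition on membranes from rat liver, read after 1 h by scintillation counting. Single-concentration duplicate screen at 25 uM, followed by concentration-response on actives, normalised to DMSO.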

| SMILES | AC50 |
| --- | --- |
| N=C(N)c1ccc(OCCCCCOc2ccc(C(=N)N)cc2)cc1 | 1.06 µM (active) |
| CCCCc1oc2ccccc2c1C(=O)c1cc(I)c(OCCN(CC)CC)c(I)c1 | 9.13 µM (active) |
| CN(C)CCOC(c1ccccc1)c1ccccc1 | 9.65 µM (active) |

biological target: rat Adrenergic Receptor, Alpha 2 (Adra2), Non-selective Binding, Adra2a (gene 25083) (UniProt P22909); assay: NVS_GPCR_rAdra2_NonSelective: NovaScreen (NVS) G Protein-Coupled Receptor Assay for rat Adrenergic Receptor, Alpha 2 (Adra2), Non-selective Binding (AID 2283299)
Summary of the method: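 Filter-based scintillation counting of radioligand binding to rat cortical membrane receptors, measured 1.25 hours post-dosing; loss of signal versus DMSO indicates displacement. Initial single-concentration duplicate at 25 uM, then concentration series.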

Sequence of rat Adrenergic Receptor, Alpha 2 (Adra2), Non-selective Binding, Adra2a (gene 25083) (P22909 whole entry, looked up): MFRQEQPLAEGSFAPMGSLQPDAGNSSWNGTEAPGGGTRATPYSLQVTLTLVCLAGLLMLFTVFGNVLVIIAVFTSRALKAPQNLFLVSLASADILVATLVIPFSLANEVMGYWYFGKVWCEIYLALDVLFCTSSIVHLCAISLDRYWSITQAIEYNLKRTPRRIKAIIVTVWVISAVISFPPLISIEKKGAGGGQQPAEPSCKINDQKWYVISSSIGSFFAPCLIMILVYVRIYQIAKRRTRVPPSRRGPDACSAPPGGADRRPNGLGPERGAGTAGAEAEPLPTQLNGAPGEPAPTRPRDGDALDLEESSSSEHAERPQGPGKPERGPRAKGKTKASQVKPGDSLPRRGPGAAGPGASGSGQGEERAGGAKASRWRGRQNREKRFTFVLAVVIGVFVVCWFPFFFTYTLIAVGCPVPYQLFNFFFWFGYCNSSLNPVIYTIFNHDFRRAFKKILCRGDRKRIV

| SMILES | AC50 |
| --- | --- |
| N=C(N)c1ccc(OCCCCCOc2ccc(C(=N)N)cc2)cc1 | 3.49 µM (active) |
| CN(C)c1ccc(C(=C2C=CC(=[N+](C)C)C=C2)c2ccccc2)cc1 | 8.31 µM (active) and 7.55 µM (active) |
| CCCCc1oc2ccccc2c1C(=O)c1cc(I)c(OCCN(CC)CC)c(I)c1 | 10.8 µM (active) |
| CN(C)CCOC(c1ccccc1)c1ccccc1 | 8.43 µM (active) |
| COC1=CC(=O)C[C@@H](C)[C@]12Oc1c(Cl)c(OC)cc(OC)c1C2=O | 3.69 µM (active) |
| NC(=NCCCCCCN=C(N)/N=C(\N)Nc1ccc(Cl)cc1)/N=C(\N)Nc1ccc(Cl)cc1 | 17.6 µM (active) |

biological target: rat Histamine Receptor (H3), Hrh3 (gene 85268) (UniProt Q9QYN8); assay: NVS_GPCR_rH3: NovaScreen (NVS) G Protein-Coupled Receptor Assay for rat Histamine Receptor (H3) (AID 2283303)
Summary of the method: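 Filter-binding radioligand competition on rat forebrain membranes, 1 h incubation; compounds screened at 25 µM in duplicate and followed in concentration series to 50 µM, loss of bound signal vs DMSO.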

Sequence of rat Histamine Receptor (H3), Hrh3 (gene 85268) (Q9QYN8 whole entry, looked up): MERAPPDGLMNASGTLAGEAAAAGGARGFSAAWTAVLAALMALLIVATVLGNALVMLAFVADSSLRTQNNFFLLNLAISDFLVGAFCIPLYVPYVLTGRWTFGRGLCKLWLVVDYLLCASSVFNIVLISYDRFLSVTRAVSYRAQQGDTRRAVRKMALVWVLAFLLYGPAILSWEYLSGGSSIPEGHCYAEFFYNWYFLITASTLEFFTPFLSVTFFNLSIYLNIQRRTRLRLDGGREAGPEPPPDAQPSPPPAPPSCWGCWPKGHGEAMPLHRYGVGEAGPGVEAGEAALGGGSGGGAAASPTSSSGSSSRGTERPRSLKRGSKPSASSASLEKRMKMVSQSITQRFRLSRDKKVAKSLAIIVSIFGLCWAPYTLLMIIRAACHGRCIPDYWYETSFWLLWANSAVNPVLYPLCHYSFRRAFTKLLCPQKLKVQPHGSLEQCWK

| SMILES | AC50 | outcome |
| --- | --- | --- |
| N=C(N)c1ccc(OCCCCCOc2ccc(C(=N)N)cc2)cc1 | 0.362 µM (active) |  |
| CCCCc1oc2ccccc2c1C(=O)c1cc(I)c(OCCN(CC)CC)c(I)c1 | 6.48 µM (active) |  |
| CN(C)CCOC(c1ccccc1)c1ccccc1 |  | inactive |

biological target: Adra2b (gene 24174) (UniProt P19328); assay: NVS_GPCR_rmAdra2B: NovaScreen (NVS) G Protein-Coupled Receptor Assay for hybird cells Adrenergic, Alpha 2B Receptor (Adra2B) (AID 2283306)
Procedure: NVS_GPCR_rmAdra2B is a biochemical, single-readout assay that uses extracted gene-proteins from neuroglioma/blastoma hybrid cells in a tissue-based cell-free assay. Measurements were taken 1 hour after chemical dosing in a 48-well plate.NVS_GPCR_rmAdra2B is one of one assay component(s) measured or calculated from the NVS_GPCR_rmAdra2B assay. It is designed to make measurements of radioligand binding, a form of binding reporter, as detected with scintillation counting signals by Filter-based radiodetection technology.Data from the assay component NVS_GPCR_rmAdra2B was analyzed into 1 assay endpoint. This assay endpoint, NVS_GPCR_rmAdra2B, was analyzed in the positive analysis fitting direction relative to DMSO as the negative control and baseline of activity. Using a type of binding reporter, loss-of-signal activity can be used to understand changes in the binding as they relate to the gene Adra2b. Furthermore, this assay endpoint can be referred to as a primary readout, because the performed assay has only produced 1 assay endpoint. To generalize the intended target to other relatable targets, this assay endpoint is annotated to the gpcr intended target family, where the subfamily is rhodopsin-like receptor.
Binding assays used specific radioligands (tritiated, iodinated) with non-radioactive competitive displacement ligands in agonist or antagonist protocols (as indicated) and various reference compounds and inhibitors to titrate specific binding to receptors and transporters. Most enzyme assays (CYPs, kinases, phosphatases, proteases, HDACs) used recombinant protein and specific substrates (fluorescence mostly, some colorimetric and radioactive) and inhibitors, followed by a biochemical separation of substrate and product. All assays for the biochemical HTS were initially run in duplicate at a single concentration (10 uM for CYP450 assays and 25 uM for all others). […] Each assay was run with positive and negative controls, and concurrent controls on every plate. […]

Sequence of Adra2b (gene 24174) (P19328 whole entry, looked up): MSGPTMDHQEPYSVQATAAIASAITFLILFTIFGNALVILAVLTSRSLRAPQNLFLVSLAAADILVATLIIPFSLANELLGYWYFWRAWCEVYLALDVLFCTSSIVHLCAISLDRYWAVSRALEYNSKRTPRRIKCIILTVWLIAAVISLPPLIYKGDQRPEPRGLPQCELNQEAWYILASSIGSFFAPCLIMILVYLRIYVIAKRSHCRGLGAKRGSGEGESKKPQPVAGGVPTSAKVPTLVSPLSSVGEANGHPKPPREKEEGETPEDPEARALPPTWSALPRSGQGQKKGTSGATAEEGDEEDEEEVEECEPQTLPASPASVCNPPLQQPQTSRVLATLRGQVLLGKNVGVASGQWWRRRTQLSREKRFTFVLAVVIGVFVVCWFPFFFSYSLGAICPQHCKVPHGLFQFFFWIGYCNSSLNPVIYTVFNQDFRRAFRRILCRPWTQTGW

| SMILES | AC50 |
| --- | --- |
| N=C(N)c1ccc(OCCCCCOc2ccc(C(=N)N)cc2)cc1 | 9.06 µM (active) |
| CCCCc1oc2ccccc2c1C(=O)c1cc(I)c(OCCN(CC)CC)c(I)c1 | 11.4 µM (active) |
| CN(C)CCOC(c1ccccc1)c1ccccc1 | 3.12 µM (active) |
